Screening results from PubChem BioAssay.
An excerpt weighted towards active compounds, which were near 3.1% of everything screened.
KKLEB cytotox: counter-screen for CF NF-kB inhibitors: cytotoxicity; KKLEB CF airway cells viability, ATPlite luminescence, overnight; hits give low values; cells stimulated with P. aeruginosa culture filtrate; activity change (cytotoxicity), % at 5 µM; 360,000 compounds, 0.36% hits;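 active = corrected activity change at or below -50% at 5 µM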
ABHD5-PLIN5 inh: blocks binding of human ABHD5 to perilipin-5. Q00G26+Q8WTS1. Split G. princeps luciferase complementation, luminescence, 4 h. inhibition, % at 4 µM. 360,000 compounds, 0.78% hits. AID 602281;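 active = inhibition above the mean inhibition across every tested compound plus 3 SD, cut at about 22% in these data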;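 also: 0% = DMSO only wells and the 100% control is not disclosed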
Target sequence (Q00G26 whole entry, looked up): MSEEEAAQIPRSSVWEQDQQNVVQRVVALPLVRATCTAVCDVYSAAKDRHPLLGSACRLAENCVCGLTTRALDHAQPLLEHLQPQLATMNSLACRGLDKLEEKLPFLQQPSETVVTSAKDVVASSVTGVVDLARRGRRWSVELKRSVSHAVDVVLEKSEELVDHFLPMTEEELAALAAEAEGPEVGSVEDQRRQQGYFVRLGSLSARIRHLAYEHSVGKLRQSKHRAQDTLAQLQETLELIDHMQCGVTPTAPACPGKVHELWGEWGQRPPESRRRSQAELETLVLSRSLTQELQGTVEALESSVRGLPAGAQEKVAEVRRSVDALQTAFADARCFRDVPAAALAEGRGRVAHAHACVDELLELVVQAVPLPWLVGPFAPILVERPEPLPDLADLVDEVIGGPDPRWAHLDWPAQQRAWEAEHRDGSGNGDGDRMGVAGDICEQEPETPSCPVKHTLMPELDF
Target sequence (Q8WTS1 whole entry, looked up): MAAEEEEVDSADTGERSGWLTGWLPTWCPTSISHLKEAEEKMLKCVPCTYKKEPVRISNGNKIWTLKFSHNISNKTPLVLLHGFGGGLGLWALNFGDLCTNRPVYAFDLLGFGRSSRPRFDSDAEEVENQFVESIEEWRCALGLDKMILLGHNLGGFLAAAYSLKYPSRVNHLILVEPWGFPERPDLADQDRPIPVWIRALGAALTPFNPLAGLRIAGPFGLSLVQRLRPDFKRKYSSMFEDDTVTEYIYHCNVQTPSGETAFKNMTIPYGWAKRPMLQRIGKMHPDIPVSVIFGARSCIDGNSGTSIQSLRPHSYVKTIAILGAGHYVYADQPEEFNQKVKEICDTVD
HIF-2a block: blocks HIF-2a reporter activity; 786-0 RCC cells HIF-2a reporter, luciferase luminescence, overnight; inhibition, % at 18.8 µM; 360,000 compounds, 0.72% hits;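 active = inhibition of the luminescence signal of 40% or more relative to plate controls, in a single-dose primary screen at 18.75 µM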
CF NFkB inh: inhibitors of cystic fibrosis induced NF-kB | 360,000 compounds, 0.86% hits | AID 588850 | inhibition, % at 5 µM | KKLEB NF-kB-GFP reporter, PAF-induced, GFP fluorescence overnight;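 active = at least 50% inhibition at 5 µM, scaled per plate between neutral and stimulator controls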;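 also: PAF is a Pseudomonas aeruginosa culture filtrate used as stimulus; plate controls were PAF-stimulated DMSO wells for no effect and unstimulated DMSO wells for full effect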
TRPM1 prom inh: MITF TRPM1 promoter inhibition in SK-MEL-5 cells; SK-MEL-5 TRPM1 promoter luciferase, 24 h; inhibition, % at 12.5 µM; 330,000 compounds, 0.83% hits; AID 488899;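 active = mean inhibition across replicates of 60% or more, whatever share of single replicates reaches that level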
Peg3 prom inh: reduces Peg3 promoter-driven luciferase expression in HeLa; AID 588405; HeLa PEG-Prom luciferase reporter, luminescence, overnight; 360,000 compounds, 1.7% hits; inhibition, % at 20 µM;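 active = inhibition of at least 50% at 20 µM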
An asterisk follows results filed as active; . = not tested or not shown.

SMILES	KKLEB cytotox	ABHD5-PLIN5 inh	HIF-2a block	CF NFkB inh	TRPM1 prom inh	Peg3 prom inh
CCOC(=O)C1C(=O)NC(c2ccccc2)=NC1c1ccc(OC)cc1 (centres undefined)	12	-1	8	-7	3	2
O=CNc1cc(-c2ccc(C(=O)NC3CC3)cc2)cn2c(-c3ccc(F)cc3)cnc12	-20	9	-79	16	.	42
COC(=O)c1cc2c(C)nn(-c3ccccc3)c2s1	16	-4	-81	-44	2	-57
O=C(Cc1cccs1)Nc1cccc(-c2nc3cc4ccccc4cc3[nH]2)c1	-71*	2	-382	81*	-68	-49
CCOC(=O)c1c(NC(=O)C(NCCN(C)C)c2ccccc2)sc2c1CCCC2 (centres undefined)	-13	9	5	38	76*	106*
COc1cccc(N2CCN(c3ncnc4c3cnn4-c3ccc(C)cc3C)CC2)c1	-83*	-3	-122	80*	68*	102*
COc1ccc(/C=C/C(=O)c2ccc3c(c2)OCO3)cc1OC	-9	-6	-35	-19	.	-24
Cc1c(C(=O)NCCC2=CCCCC2)oc2ccc(S(=O)(=O)N3CCOCC3)cc12	-17	-4	-6	13	13	66*
OCCN(CCO)c1ccc(C(c2ccc(Cl)cc2)c2ccc(N(CCO)CCO)cc2Cl)c(Cl)c1	15	9	16	-7	10	21
CCOC(=O)Cn1c(=NC(=O)C2COc3ccccc3O2)sc2cc(S(N)(=O)=O)ccc21 (centres undefined)	4	-1	19	2	-10	3
FC(F)(F)c1cccc(NC(=S)Nc2ccc(Cl)c(Cl)c2)c1	-10	-1	-35	15	14	24
CSc1nc2c(cnn2-c2ccc(C)c(C)c2)c(=O)[nH]1	-5	-4	6	5	29	59*
CCc1ccc(NC(=O)C(CC)Sc2nc3cc4c(cc3c(=O)n2Cc2ccco2)OCO4)cc1 (centres undefined)	-63*	-1	0	48	-11	30
CCCC(C(=O)NC(C)(C)C)N(Cc1ccc(F)cc1)C(=O)c1snc(C(N)=O)c1N (centres undefined)	1	-7	18	-3	-2	97*
CCCCc1ccc(C2C3=C(CC(C)(C)CC3=O)NC3=C2C(=O)c2ccccc23)cc1 (centres undefined)	-25	4	19	17	17	43
O=C(CSc1nc2ccccc2c(=O)n1NC(=O)Cc1ccccc1)NCCc1ccccc1	11	1	11	10	14	1
CCC(C)Sc1ccc(-c2nc3cnccn3c2NC2CCCCC2)cc1 (centres undefined)	-3	-7	-97	1	-11	91*
Cc1ccc(NC2=C/C(=N/S(=O)(=O)c3cccs3)c3ccccc3C2=O)cc1	-70*	-4	-152	80*	105*	-88
Nc1c(C(=O)Nc2ccccc2)c2nc3ccccc3nc2n1-c1ccc(O)cc1	17	23*	-26	-39	5	16
COc1ccc(-c2ccc3oc(-c4ccc(OC)cc4)c(C#CCO)c3c2)cc1	-25	-6	5	27	1	20
Cc1cccc(C(C)C)c1NC(=O)COC(=O)c1cccc(S(=O)(=O)N2CCc3ccccc3C2)c1	-14	0	17	20	3	60*
O=C(CSc1nc2[nH]ncc2c(=O)n1-c1ccccc1)c1ccc2c(c1)OCCO2	0	6	7	-11	1	57*
CCn1c2ccccc2c2cc(/C=N/NC(=O)c3ccc(O)cc3)ccc21	-7	-4	-45	-2	-1	3
CCn1nnc(NC(=O)c2ccc([N+](=O)[O-])o2)n1	0	-1	-29	68*	42	25
O=[N+]([O-])c1ccc(NC(c2ccccc2)c2ccc3cccnc3c2O)cc1 (centres undefined)	-19	13	21	8	74*	58*
SMILES	KKLEB cytotox	ABHD5-PLIN5 inh	HIF-2a block	CF NFkB inh	TRPM1 prom inh	Peg3 prom inh
CCN(CC)C(=O)C1=C(C)N(Cc2ccccc2)C(=O)C(CC(=O)NCCc2ccccn2)C1 (centres undefined)	6	3	-1	-4	.	0
CCOc1ccc(Nc2nc(N)c3ccccc3n2)cc1	-56*	6	47*	-8	36	58*
CC(=O)Oc1cc2c3c(c1)/C(=C1/SC(=S)NC1=O)C(=O)N3C(C)(C)C=C2C	11	-6	-22	52*	1	-40
COc1cc(-c2cc(NC(C)=O)c3ncc(-c4cc(OC)c(OC)c(OC)c4)n3c2)cc(OC)c1OC	-5	8	-84	-64	.	52*
CCCCn1c(N)c(N(CC(C)C)C(=O)C2CCN(C(=O)c3ccc(F)cc3)CC2)c(=O)[nH]c1=O	-11	-4	4	-17	1	-6
Cc1ccc(-c2nc(CS(=O)CC(=O)NCCN3CCCCC3C)c(C)o2)cc1 (centres undefined)	1	5	2	6	-5	-38
CC(=NNC(=S)N1CC2CCC(CC2)C1)c1ccncn1	-21	-21	-137	33	78*	100*
Nc1c(N(CCO)C(=O)c2ccccc2OCc2ccccc2Cl)c(=O)[nH]c(=O)n1Cc1ccccc1	-8	6	6	13	1	6
COc1ccc(CC(N)c2csc(NC(=O)c3cc(C(C)(C)C)oc3C)n2)cc1 (centres undefined)	-18	-13	-62	12	.	99*
CCOc1ccc2nc(SC3CC(=O)N(c4ccc(C)cc4)C3=O)sc2c1 (centres undefined)	-15	-1	-142	5	-51	89*
Cc1ccc(SC[C@H](C)CN2CCC(NC(=O)OCc3ccccc3)CCC2=O)cc1 (some centres undefined)	.	8	-12	.	.	.
CC(=O)Nc1ccc(-c2csc(N/N=C\c3ccncc3)n2)cc1	4	0	-90	-29	.	-22
Cn1cnc([N+](=O)[O-])c1Oc1cccc2ccccc12	2	13	1	32	49	0
Nc1nc(N2CCN(c3ccc(F)cc3)CC2)n[nH]1	-17	-5	8	17	-2	2
CC(C)(C)OC(=O)N[C@@H](Cc1ccccc1)C(=O)NCC1CCC(C(=O)O)CC1 (some centres undefined)	-7	-1	12	10	4	1
COc1ccc2nc(NC(=O)c3cc(C)oc3C)sc2c1	-7	2	-192	-5	-93	-265
CCOC(=O)c1c(N)n(CCOC(=O)c2cccs2)c2nc3ccccc3nc12	-38	-20	-6	50*	-4	-16
COc1cc(NC(=O)CSc2nnc3c(C)cc4c(C)ccc(C)c4n23)c(C(=O)O)cc1OC	-18	0	11	-4	-5	9
NS(=O)(=O)c1ccc(N/N=C/c2cn(-c3ccccc3)nc2-c2ccccc2)c([N+](=O)[O-])c1	-3	-2	12	1	77*	38
CN1CCN(CCCNC(=O)c2ccc(/C=C3/Sc4ccccc4N(Cc4cccc(Cl)c4)C3=O)cc2)CC1	-20	21	14	14	8	84*
N#Cc1c(N)nc2c3c(sc(=N)c2c1N)NC(=O)CC3c1ccccc1 (centres undefined)	-11	3	9	10	6	23
